In publication PMC7819943, “Rice protein-binding microarrays: a tool to detect cis-acting elements near promoter regions in rice” one finds binding signal data, which are given here for 55 sequences.

The full ranking holds about 39,000 sequences; the median of “fluorescence intensity (a.u.)” is about 4,300, and the highest 2% start at about 39,000. For the sample, the highest values were picked, then their nearest neighbours and some sequences at random.

In this experiment the target is T1, OsSMF1 (Oryza sativa, UniProt Q6ZLB0 1-436).
T1 sequence: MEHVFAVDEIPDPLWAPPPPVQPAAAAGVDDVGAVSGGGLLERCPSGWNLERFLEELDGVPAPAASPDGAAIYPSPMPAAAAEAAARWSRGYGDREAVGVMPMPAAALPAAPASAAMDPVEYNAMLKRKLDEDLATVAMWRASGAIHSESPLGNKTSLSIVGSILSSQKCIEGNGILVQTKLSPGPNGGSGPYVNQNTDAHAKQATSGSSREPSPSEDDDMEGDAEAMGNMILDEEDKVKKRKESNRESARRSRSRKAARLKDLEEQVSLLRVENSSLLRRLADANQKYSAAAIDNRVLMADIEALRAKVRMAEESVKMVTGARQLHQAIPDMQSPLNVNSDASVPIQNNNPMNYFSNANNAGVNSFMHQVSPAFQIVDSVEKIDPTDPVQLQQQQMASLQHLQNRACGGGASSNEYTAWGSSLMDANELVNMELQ
Description: protein-binding microarray (RPBM); PBS, 2% BSA, 51.3 ng/ul salmon testes DNA, 50 uM zinc acetate, 200 nM TF, 25 C, 1 h; high values mean tight binding. Particulars: protein: recombinant; tags: N-terminal polyhistidine and DsRed monomer fusion (pET32a); chain copies: 2; label: CyDye5-dUTP incorporated in the synthesized complementary strand; 3' TTTTT single-stranded linker to array surface; dsDNA, one strand shown. Summed up: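 Binding signal is defined as the fluorescence intensity of each feature in arbitrary units, read on an Axon 4000B scanner. Transcription factors with N-terminal polyhistidine and DsRed fusions came from E. coli BL21-CodonPlus and were purified on Ni–NTA. They were incubated at 200 nM for 1 h at 25 °C on a custom Agilent array that had been made double-stranded with Cy5-dUTP, with 50 µM zinc acetate present, and the array was washed.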
On to “TTTCTGTGACGGCCCGCGTAGCTTCGGAGGAAGCGACCACCGGAGTCACCTAGTGCAG”, for which the binding signal is 47700 fluorescence intensity (a.u.). With “GATCAAACCAGCGGCAGATGAGGGCGCAAAGAGAAAGAGCCGGAGTCACCTAGTGCAG”, the binding signal is 4210 fluorescence intensity (a.u.). Consider “AGATGGGCTTGAGAATGTGATGTCTCGTTTAATTGGGCCCCGGAGTCACCTAGTGCAG”, for which the binding signal is 3310 fluorescence intensity (a.u.). The same measure for “TTAAAGAAATGGTTGGTGCTGCTCCGACTCCCTGTTTCCTCGGAGTCACCTAGTGCAG”: 16200 fluorescence intensity (a.u.). The same measure for “TGTTTTCTAATATTTACAATCAGATCCCTTGAGTGAGTCACGGAGTCACCTAGTGCAG”: 4150 fluorescence intensity (a.u.); for “AAAAGTAATTTATAAATAAAATTTCTATATACGTGTTCTTCGGAGTCACCTAGTGCAG”: 3220 fluorescence intensity (a.u.); for “CTATGGCTCATGAGCCAAAATTCAAAAGGCTAACGTTGGCCGGAGTCACCTAGTGCAG”: 43400 fluorescence intensity (a.u.). The same measure for “GACATTTACATGTACTGATTGCTGATTGCCATTGATTCATCGGAGTCACCTAGTGCAG”: 22800 fluorescence intensity (a.u.).

“TCCTCTTGCCTCCTCCGCTGAGGCAGCCAGTGCGTGCGCCCGGAGTCACCTAGTGCAG”: the binding signal was 3360 fluorescence intensity (a.u.).

Regarding “ACGCAGTCACGCAGACCACAGGGCGATGCAGCGGACCGACCGGAGTCACCTAGTGCAG”, the binding signal is 40900 fluorescence intensity (a.u.).

Regarding “GAGATCGAACATCGATGCAGCCCCGCGTCAGGTGCCAAGTCGGAGTCACCTAGTGCAG”, the binding signal is 3510 fluorescence intensity (a.u.).

With “CTGCTCCTAGTCACACTTGACAGTTCAGCTTCAGCTCCTCCGGAGTCACCTAGTGCAG”, the binding signal was 6360 fluorescence intensity (a.u.). The figure for “GTGTGTGTGTGTGCTGCGTGTGCGTGTGCGCGCGCGTGCCCGGAGTCACCTAGTGCAG” is 5210 fluorescence intensity (a.u.); for “CATACATGGAAAAGACAAATCGCCTGGTGCATGAGGCGCTCGGAGTCACCTAGTGCAG” it is 40600 fluorescence intensity (a.u.); for “TGATTTTGTTTTAATACATGCAATCTTTCGATCCAATGGCCGGAGTCACCTAGTGCAG” it is 24000 fluorescence intensity (a.u.). The figure for “CATAACAACCACTAAAACATTATGAATATTTTGTACATACCGGAGTCACCTAGTGCAG” is 22800 fluorescence intensity (a.u.); for “CACAAGTTCTCCTACGCTGACTCCTCTCTTGGAACTTCAGCGGAGTCACCTAGTGCAG” it is 5030 fluorescence intensity (a.u.); for “ATCTTCTTCTTCATCGCTGTGCAGCTACACACTCTCACTGCGGAGTCACCTAGTGCAG” it is 3180 fluorescence intensity (a.u.). The figure for “GGCGGTGCTGGTGGAGGCGGTGGTCTCGGAGGTGGAGCAGCGGAGTCACCTAGTGCAG” is 46000 fluorescence intensity (a.u.); for “TCGAGCCCCTCTCCCTCCGCGAGCCGTGTGCAGCGGGCGACGGAGTCACCTAGTGCAG” it is 3430 fluorescence intensity (a.u.). On to “GGTGTGGAGGGGTTGGACCAGAGCACGACGACGGCGAGGACGGAGTCACCTAGTGCAG”, for which the binding signal is 45100 fluorescence intensity (a.u.). In the case of “GAGAGGAGGAAGACAGAGAGGAGAGATGAGATAGGATCAACGGAGTCACCTAGTGCAG”, the binding signal is 46200 fluorescence intensity (a.u.).

On to “TGTCATTGACTCACGTGGGTCCTACATGTCATTGAGCTTTCGGAGTCACCTAGTGCAG”, for which the binding signal is 10300 fluorescence intensity (a.u.). The same measure for “TTATATACTCCCTCTTTCCACGTAAGTTACATTTATTACTCGGAGTCACCTAGTGCAG”: 7340 fluorescence intensity (a.u.). The same measure for “TCTCTTTCTTTATTTCTTTAAAATATATTTATAGTTGTCTCGGAGTCACCTAGTGCAG”: 3490 fluorescence intensity (a.u.). The figure for “CAGCCATCCATCCCACCCACACGTCACCACCCGCGCATCCCGGAGTCACCTAGTGCAG” is 20500 fluorescence intensity (a.u.).

Take “GTTATATCTCACGTGTCAAAATTCCTATGATTTTCAGTAACGGAGTCACCTAGTGCAG”: the binding signal is 4700 fluorescence intensity (a.u.). The figure for “CGGGAGAGAGGATCGGGAGAGATAGGGTTAGGGTTAGGGTCGGAGTCACCTAGTGCAG” is 3320 fluorescence intensity (a.u.); for “CGCGAAAGGCGTGAAACCAGTGCACGCATCACCCATCTCGCGGAGTCACCTAGTGCAG” it is 3400 fluorescence intensity (a.u.); for “TTGGCGTGACTAGGCGCAATTTCTGCAAATTGGAGCTCGGCGGAGTCACCTAGTGCAG” it is 7820 fluorescence intensity (a.u.). The same measure for “GGCCGGAGGGCGGCCTCGGTGGCGTGGAGTTGGCAGCGGGCGGAGTCACCTAGTGCAG”: 3770 fluorescence intensity (a.u.); for “CCCTCAAGGGCTCAAAACACTCAAACAGTTCTACATATATCGGAGTCACCTAGTGCAG”: 57600 fluorescence intensity (a.u.); for “CATAAATGAGATCCAGTGACGGCATGAGCATGTCCCAATTCGGAGTCACCTAGTGCAG”: 24900 fluorescence intensity (a.u.). The same measure for “ATGTTTCTGCGGCCCGTCATCCGTGTTTGAGTCGGTTATACGGAGTCACCTAGTGCAG”: 4220 fluorescence intensity (a.u.); for “AAGCTTTGCATTTGGGCGCTGGGCATGTCAGCGTCCGGTTCGGAGTCACCTAGTGCAG”: 4440 fluorescence intensity (a.u.).

Turning to “CAATTATCCGCAACGTATGGCTAGCTCAACCCTACTGTAACGGAGTCACCTAGTGCAG”, the binding signal was 3270 fluorescence intensity (a.u.). As for “TGTTTACGTCCAACGTTTAACCGCTCGTCTTATTTGAAATCGGAGTCACCTAGTGCAG”, the binding signal is 21000 fluorescence intensity (a.u.). The figure for “CACTCTCCTCCTACACTGCATGCTGCTGCTGACGTGGCTCCGGAGTCACCTAGTGCAG” is 24900 fluorescence intensity (a.u.); for “TATGTATGAATGACAACACCGCCACGTCAGCGCCACGTCACGGAGTCACCTAGTGCAG” it is 50400 fluorescence intensity (a.u.); for “TAATCCAGTACTACTTGCTGTGACAGTGTGATGTGCTTGTCGGAGTCACCTAGTGCAG” it is 3540 fluorescence intensity (a.u.). For “GGGCTCATCTTCACCGTTGTCATTCAGTTATTCACATAAGCGGAGTCACCTAGTGCAG”, the binding signal is 3360 fluorescence intensity (a.u.). The same measure for “TGAAAATTTGTACACGTAAGTAATAGATGGTACCAATAGACGGAGTCACCTAGTGCAG”: 5890 fluorescence intensity (a.u.); for “CAGAAGCGTCTACATACAATAGGATTGGGGCCTGCAAATCCGGAGTCACCTAGTGCAG”: 55500 fluorescence intensity (a.u.).

Consider “TTACGATCACCGAAAAGTGGTAGCGTACGTGTTGAGTGTGCGGAGTCACCTAGTGCAG”, for which the binding signal is 4140 fluorescence intensity (a.u.). The figure for “GAAATGCCAAGTGTGAGAAGATGACGCACCCAAATGCAACCGGAGTCACCTAGTGCAG” is 5640 fluorescence intensity (a.u.); for “CAGTGTTACATCATCGACCGGTTATCATCTTTGTTTCGATCGGAGTCACCTAGTGCAG” it is 3580 fluorescence intensity (a.u.); for “CTCCGATACGTATCCCGTACGTATCGCTATTTACTTCGATCGGAGTCACCTAGTGCAG” it is 4930 fluorescence intensity (a.u.). With “TCCCACATTAAATTTACTCATTAGTTGTTAGGAATCGACACGGAGTCACCTAGTGCAG”, the binding signal is 20600 fluorescence intensity (a.u.). The same measure for “GTCTTTCTTCAATTGTTATTATTGTCATAAATCAGGAGAACGGAGTCACCTAGTGCAG”: 22600 fluorescence intensity (a.u.). The figure for “CATTATCTAAGTTTCTTTACGTCATTATCTTCGTTTAATTCGGAGTCACCTAGTGCAG” is 3230 fluorescence intensity (a.u.); for “TTTTGGATGCAGCATATGGTTGTCCCGATGCAAAATCCTCCGGAGTCACCTAGTGCAG” it is 4530 fluorescence intensity (a.u.).

With “GGGAGGTGTGGTGATCGATCGCCATGCGCGGATTTTCTAACGGAGTCACCTAGTGCAG”, the binding signal is 5590 fluorescence intensity (a.u.). Regarding “GCCCACATCCATCCCGTCACCCGCCCACTCGCCGTCGCACCGGAGTCACCTAGTGCAG”, the binding signal is 3490 fluorescence intensity (a.u.). The figure for “CTGCTGCCGTCGCAGAAGGTGCTGACATGGCCAGGGGTGGCGGAGTCACCTAGTGCAG” is 45300 fluorescence intensity (a.u.). The figure for “ATATATTCTATGTGGTCTGCCCACACGCAAGCATGAGCTCCGGAGTCACCTAGTGCAG” is 3740 fluorescence intensity (a.u.).
